In PubChem BioAssay (NCATS) one finds Potency data, which are given here for 37 compounds.

Records with an inconclusive call do not appear. Where a call stands in place of a potency, no number is given. The source made the active and inactive calls. The call rests on the fitted dose curve; in most records, active means well fitted curve in the direction sought with a large enough effect; inconclusive means small, poorly fitted or top-dose-only effect, or another doubt; inactive means no such curve, though single readings can be large; an effect the other way counts as inactive or inconclusive.
Potency means the concentration at half of the fitted maximal effect.

The first assay in a line: qHTS assay to identify small molecule inhibitors of chordoma cells - UCH-1 (AID 1259355). Further: nearly all actives have a fitted effect of over 55% in size. Conditions: UCH-1 chordoma viability, CellTiter-Glo, 48 h, combination, with auranofin plus four topoisomerase inhibitors; series mostly up to 46.1 µM. In a few lines: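 Screening used approved and investigational drugs in 15-point titration against 800 seeded cells per well. A fixed combination of auranofin with camptothecin, doxorubicin, rubitecan and topotecan followed compound addition, and growth was scored by CellTiter-Glo after 48hr.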
In general terms: qHTS replaces the single test concentration by a dilution series.
On to `CC(C)CCC[C@@H](C)[C@H]1CC(=O)C2=C3CC[C@H]4C[C@@H](O)CC[C@]4(C)[C@H]3CC[C@@]21C`, for which the Potency result is “inactive”.

Turning to `N[C@@H](Cc1cc(I)c(Oc2ccc(O)c(I)c2)c(I)c1)C(=O)O`, the Potency result was “inactive”.

Turning to `OCCN1CCN(CC/C=C2/c3ccccc3Sc3ccc(Cl)cc32)CC1`, the Potency entry was “inactive”. For the compound `N#Cc1ccc2c(c1)N(CCCN1CCC(O)CC1)c1ccccc1S2`, the Potency entry was “inactive”. For `COc1ccccc1N1CCN(CCCC(=O)c2ccc(F)cc2)CC1`, the Potency result is “inactive”. As for `CCN(CC)CCC(=O)N1c2ccccc2Sc2ccc(Cl)cc21`, the Potency entry was “inactive”. For `CCN(CC)CCCC(C)Nc1cc(/C=C/c2ccccc2Cl)nc2cc(Cl)ccc12` (stereo unspecified), the Potency result is “inactive”. As for `CC[C@@H](C(=O)[C@@H](C)[C@@H](O)[C@H](C)[C@@H]1O[C@@H]([C@@H](CC)C(=O)O)CC[C@@H]1C)[C@H]1O[C@]2(C=C[C@@H](O)[C@]3(CC[C@@](C)([C@H]4CC[C@](O)(CC)[C@H](C)O4)O3)O2)[C@H](C)C[C@@H]1C`, the Potency was 11.2 µM (active). On the same count and under the same terms, the value for `CS(=O)(=O)c1ccc([C@@H](O)[C@@H](COC(=O)CN)NC(=O)C(Cl)Cl)cc1` was “inactive”; that for `CC(CN1c2ccccc2Sc2cccnc21)N(C)C` (stereo unspecified) was “inactive”. Regarding `C=C1CC[C@H](O)CC1=C/C=C1\CCC[C@]2(C)[C@@H]([C@H](C)CCCC(C)(C)O)CC[C@@H]12`, the Potency result is “inactive”. On the same count and under the same terms, the value for `CC(C)NCC(O)COc1ccccc1-n1cccc1` (stereo unspecified) was “inactive”; that for `CN(C)CCC(O)(c1ccccc1)c1ccccc1Cl` (stereo unspecified) was “inactive”. The same measure, in the same setting: with `O=[N+]([O-])c1c(Cl)cccc1-c1c[nH]cc1Cl` the entry was “inactive”; with `CCSc1ccc2c(c1)N(CCCN1CCN(C)CC1)c1ccccc1S2`, “inactive”; with `CSc1nc2cc(Oc3cccc(Cl)c3Cl)c(Cl)cc2[nH]1`, “inactive”. In the case of `CC(C)N1CCN(c2ccc(OC[C@H]3CO[C@](Cn4cncn4)(c4ccc(Cl)cc4Cl)O3)cc2)CC1`, the Potency result was “inactive”. As to `CCCCCCCCCCCCCCCCOCCOCCOCCOCCOCCOCCOCCOCCOCCOCCOCCOCCOCCOCCOCCOCCOCCOCCOCCOCCO`, the Potency is 35.5 µM (active). Regarding `CC(C)(C)NC[C@H](O)COc1ccccc1C1CCCC1`, the Potency entry is “inactive”. For `C=CC[C@@H]1/C=C(\C)C[C@H](C)C[C@H](OC)[C@H]2O[C@@](O)(C(=O)C(=O)N3CCCC[C@H]3C(=O)O[C@H](/C(C)=C/[C@@H]3CC[C@@H](O)[C@H](OC)C3)[C@H](C)[C@@H](O)CC1=O)[C@H](C)C[C@@H]2OC`, the Potency result was “inactive”.

As to `O=C(c1cc2ccccc2o1)N1CCN(Cc2ccccc2)CC1`, the Potency entry is “inactive”. `CCCc1nc(C(C)(C)O)c(C(=O)OCc2oc(=O)oc2C)n1Cc1ccc(-c2ccccc2-c2nn[nH]n2)cc1`: the Potency result was “inactive”. `NC(=S)N=Nc1ccc(NN=C(N)N)cc1`: the Potency result is “inactive”. As to `COc1ccc2c(c1)N(C[C@H](C)CN(C)C)c1ccccc1S2`, the Potency result was “inactive”.

With `CC(=O)c1ccc2c(c1)N(CCCN1CCN(CCO)CC1)c1ccccc1S2`, the Potency result is “inactive”. For the compound `CN(C)CCOc1ccc(/C(=C(/CCCl)c2ccccc2)c2ccccc2)cc1`, the Potency entry was “inactive”.

Consider `CC(C)=CCC/C(C)=C/CC/C(C)=C/CC/C(C)=C/CC1=C(C)C(=O)c2ccccc2C1=O`, for which the Potency result was “inactive”. As for `CCN(CC)CCOCCOC(=O)C(CC)(CC)c1ccccc1`, the Potency result is “inactive”. The same measure, in the same setting: with `C[C@H](CCCC(C)(C)O)[C@H]1CC[C@H]2[C@@H]3CC=C4C[C@@H](O)CC[C@]4(C)[C@H]3CC[C@]12C` the entry was “inactive”; with `O=c1n(CC2CO2)c(=O)n(CC2CO2)c(=O)n1CC1CO1` (stereo unspecified), “inactive”; with `O=C1/C(=C\c2cccs2)CCC/C1=C\c1cccs1`, “inactive”.

For the compound `C[C@H]1O[C@@H](O[C@H]2[C@@H](O)C[C@H](O[C@H]3[C@@H](O)C[C@H](O[C@H]4CC[C@@]5(C)[C@H](CC[C@@H]6[C@@H]5C[C@@H](O)[C@]5(C)[C@@H](C7=CC(=O)OC7)CC[C@]65O)C4)O[C@@H]3C)O[C@@H]2C)C[C@H](O)[C@@H]1O`, the Potency is 0.355 µM (active). Same read-out and setting: the value for `O=C(CCCN1CCC(C(=O)c2ccc(F)cc2)CC1)c1ccc(F)cc1` was “inactive”; that for `CN1C(C(=O)Nc2ccccn2)C(=O)c2sc(Cl)cc2S1(=O)=O` (stereo unspecified) was “inactive”; that for `CC1=C(/C=C/C(C)=C/C=C/C(C)=C/C=C/C=C(C)/C=C/C=C(C)/C=C/C2=C(C)C[C@@H](O)CC2(C)C)C(C)(C)C[C@H](O)C1` was “inactive”.

On to `CN(C)c1ccc(C(=C2C=CC(=[N+](C)C)C=C2)c2c(O)c(S(=O)(=O)[O-])cc3cc(S(=O)(=O)O)ccc23)cc1`, for which the Potency was 14.1 µM (active).

In the case of `CCOc1ccc(NC(=S)Nc2ccc(OCC)cc2)cc1`, the Potency entry is “inactive”.

A short description of another assay: qHTS assay to identify small molecule inhibitors of chordoma cells - UCH-2 (AID 1259356). Conditions: UCH-2 chordoma viability, CellTiter-Glo ATP luminescence, 48 h; series mostly up to 46.1 µM.
With `CC(C)CCC[C@@H](C)[C@H]1CC(=O)C2=C3CC[C@H]4C[C@@H](O)CC[C@]4(C)[C@H]3CC[C@@]21C`, the Potency result was “inactive”. Same read-out and setting: with `N[C@@H](Cc1cc(I)c(Oc2ccc(O)c(I)c2)c(I)c1)C(=O)O` the entry was “inactive”. Take `OCCN1CCN(CC/C=C2/c3ccccc3Sc3ccc(Cl)cc32)CC1`: the Potency entry was “inactive”. Consider `N#Cc1ccc2c(c1)N(CCCN1CCC(O)CC1)c1ccccc1S2`, for which the Potency result was “inactive”. Consider `COc1ccccc1N1CCN(CCCC(=O)c2ccc(F)cc2)CC1`, for which the Potency entry was “inactive”. Same read-out and setting: the value for `CCN(CC)CCC(=O)N1c2ccccc2Sc2ccc(Cl)cc21` was “inactive”; that for `CCN(CC)CCCC(C)Nc1cc(/C=C/c2ccccc2Cl)nc2cc(Cl)ccc12` (stereo unspecified) was “inactive”; that for `CC[C@@H](C(=O)[C@@H](C)[C@@H](O)[C@H](C)[C@@H]1O[C@@H]([C@@H](CC)C(=O)O)CC[C@@H]1C)[C@H]1O[C@]2(C=C[C@@H](O)[C@]3(CC[C@@](C)([C@H]4CC[C@](O)(CC)[C@H](C)O4)O3)O2)[C@H](C)C[C@@H]1C` was “inactive”. With `CC(CN1c2ccccc2Sc2cccnc21)N(C)C` (stereo unspecified), the Potency entry was “inactive”. For the compound `C=C1CC[C@H](O)CC1=C/C=C1\CCC[C@]2(C)[C@@H]([C@H](C)CCCC(C)(C)O)CC[C@@H]12`, the Potency result is “inactive”. Take `CN(C)CCC(O)(c1ccccc1)c1ccccc1Cl` (stereo unspecified): the Potency result was “inactive”. `O=[N+]([O-])c1c(Cl)cccc1-c1c[nH]cc1Cl`: the Potency entry is “inactive”. For the compound `CCSc1ccc2c(c1)N(CCCN1CCN(C)CC1)c1ccccc1S2`, the Potency result is “inactive”.

For the compound `CSc1nc2cc(Oc3cccc(Cl)c3Cl)c(Cl)cc2[nH]1`, the Potency result is “inactive”. On the same count and under the same terms, with `CC(C)N1CCN(c2ccc(OC[C@H]3CO[C@](Cn4cncn4)(c4ccc(Cl)cc4Cl)O3)cc2)CC1` the entry was “inactive”; with `CCCCCCCCCCCCCCCCOCCOCCOCCOCCOCCOCCOCCOCCOCCOCCOCCOCCOCCOCCOCCOCCOCCOCCOCCOCCO`, “inactive”.

With `C=CC[C@@H]1/C=C(\C)C[C@H](C)C[C@H](OC)[C@H]2O[C@@](O)(C(=O)C(=O)N3CCCC[C@H]3C(=O)O[C@H](/C(C)=C/[C@@H]3CC[C@@H](O)[C@H](OC)C3)[C@H](C)[C@@H](O)CC1=O)[C@H](C)C[C@@H]2OC`, the Potency entry is “inactive”. Same read-out and setting: the value for `O=C(c1cc2ccccc2o1)N1CCN(Cc2ccccc2)CC1` was “inactive”; that for `CCCc1nc(C(C)(C)O)c(C(=O)OCc2oc(=O)oc2C)n1Cc1ccc(-c2ccccc2-c2nn[nH]n2)cc1` was “inactive”.

With `NC(=S)N=Nc1ccc(NN=C(N)N)cc1`, the Potency result is “inactive”.

For the compound `COc1ccc2c(c1)N(C[C@H](C)CN(C)C)c1ccccc1S2`, the Potency entry is “inactive”. Regarding `CC(=O)c1ccc2c(c1)N(CCCN1CCN(CCO)CC1)c1ccccc1S2`, the Potency entry is “inactive”.

Regarding `CN(C)CCOc1ccc(/C(=C(/CCCl)c2ccccc2)c2ccccc2)cc1`, the Potency entry is “inactive”. As to `CC(C)=CCC/C(C)=C/CC/C(C)=C/CC/C(C)=C/CC1=C(C)C(=O)c2ccccc2C1=O`, the Potency entry is “inactive”. In the case of `CCN(CC)CCOCCOC(=O)C(CC)(CC)c1ccccc1`, the Potency entry was “inactive”. With `C[C@H](CCCC(C)(C)O)[C@H]1CC[C@H]2[C@@H]3CC=C4C[C@@H](O)CC[C@]4(C)[C@H]3CC[C@]12C`, the Potency result is “inactive”. Still for that read-out and setting: with `O=c1n(CC2CO2)c(=O)n(CC2CO2)c(=O)n1CC1CO1` (stereo unspecified) the entry was “inactive”; with `O=C1/C(=C\c2cccs2)CCC/C1=C\c1cccs1`, “inactive”; with `C[C@H]1O[C@@H](O[C@H]2[C@@H](O)C[C@H](O[C@H]3[C@@H](O)C[C@H](O[C@H]4CC[C@@]5(C)[C@H](CC[C@@H]6[C@@H]5C[C@@H](O)[C@]5(C)[C@@H](C7=CC(=O)OC7)CC[C@]65O)C4)O[C@@H]3C)O[C@@H]2C)C[C@H](O)[C@@H]1O`, 0.116 µM (active). For `O=C(CCCN1CCC(C(=O)c2ccc(F)cc2)CC1)c1ccc(F)cc1`, the Potency entry is “inactive”. Still for that read-out and setting: the value for `CN1C(C(=O)Nc2ccccn2)C(=O)c2sc(Cl)cc2S1(=O)=O` (stereo unspecified) was “inactive”; that for `CC1=C(/C=C/C(C)=C/C=C/C(C)=C/C=C/C=C(C)/C=C/C=C(C)/C=C/C2=C(C)C[C@@H](O)CC2(C)C)C(C)(C)C[C@H](O)C1` was “inactive”; that for `CN(C)c1ccc(C(=C2C=CC(=[N+](C)C)C=C2)c2c(O)c(S(=O)(=O)[O-])cc3cc(S(=O)(=O)O)ccc23)cc1` was 20.6 µM (active). As for `CCOc1ccc(NC(=S)Nc2ccc(OCC)cc2)cc1`, the Potency result was “inactive”.
